# Unmarked numbers belong to inactive results. Inconclusive results are not listed. Entries that show only a call come without a potency. The source made the active and inactive calls. Calls come from the whole dose curve; as a rule, active = well fitted curve in the direction sought with a large enough effect in the repeat runs; inconclusive = weak or mixed curves; inactive = no such curve, though single readings can be large; an effect the other way counts as inactive or inconclusive.
# Experiments:
# [1] = qHTS RealTime-Glo MT Cell Viability Assay in HEK293 cells - 16 hour (AID 1224872); note: nearly all actives have a fitted effect of over 50% in size; note: potency is the fitted concentration of half-maximal effect
# Method in brief: (§1)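 Quantitative high-throughput screen of the Tox21 10K library in HEK293: cells and RealTime-Glo reagents plated together, compound added at 5 h, luminescence monitored through 40 h at 37 C.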
# [2] = qHTS RealTime-Glo MT Cell Viability Assay in HepG2 cells - 8 hour (AID 1224873); note: nearly all actives have a fitted effect of over 55% in size
# Method in brief: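 HepG2 cells (600/well) mixed with RealTime-Glo MT reagent, settled 5 h at 37 C/5% CO2 before compound addition. Nonlytic NanoLuc luminescence from viable-cell prosubstrate reduction read repeatedly during 40 h treatment at 37 C.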
# [3] = qHTS RealTime-Glo MT Cell Viability Assay in HEK293 cells - 40 hour (AID 1224874); settings: RealTime-Glo luminescence; max response: active compounds read low; note: nearly all actives have a fitted effect of over 50% in size; note: potency is the fitted concentration of half-maximal effect
# Method in brief: (§2)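 Real-time viability in HEK293: signal arises when living cells convert a prosubstrate for NanoLuc in the medium, so luminescence tracks viable cell number. Compound (23 nL, DMSO) added 5 h post-seeding; kinetic reads at 0–40 h, 37 C.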
# [4] = A CellTox Green Cytotoxicity Assay to monitor cytotoxicity in HEK293 cells - 24 hour (AID 1224875); note: series mostly up to about 77 µM; nearly all actives have a fitted effect of over 45% in size
# Method in brief: (§3)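 Cells (HEK293, 600/well) and dye reagent are dispensed together. After 5 h at 37 C, 23 nL compound is pinned in. Plates stay at 37 C for 40 h with fluorescence read at 0h, 8h, 16h, 24h, 32h and 40h.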
# [5] = A CellTox Green Cytotoxicity Assay to monitor cytotoxicity in HepG2 cells - 16 hour (AID 1224876); note: nearly all actives have a fitted effect of over 45% in size
# Method in brief: (§4)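 Cells and non-lytic dye reagent are dispensed together (600 HepG2 cells/well) and incubated 5 h before DMSO compound transfer. Kinetic fluorescence is then recorded in the same wells during 40 h at 37 C.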
# [6] = A CellTox Green Cytotoxicity Assay to monitor cytotoxicity in HepG2 cells - 24 hour (AID 1224878); note: nearly all actives have a fitted effect of over 45% in size
# Method in brief: as §4
# [7] = A CellTox Green Cytotoxicity Assay to monitor cytotoxicity in HepG2 cells - 40 hour (AID 1224879); note: nearly all actives have a fitted effect of over 40% in size
# Method in brief: as §4
# [8] = qHTS RealTime-Glo MT Cell Viability Assay in HEK293 cells - 0 hour (AID 1224880); note: top concentration of the series differs between compounds; nearly all actives have a fitted effect of over 45% in size
# Method in brief: as §2
# [9] = A CellTox Green Cytotoxicity Assay to monitor cytotoxicity in HEK293 cells - 32 hour (AID 1224881); note: nearly all actives have a fitted effect of over 40% in size
# Method in brief: as §3
# [10] = A CellTox Green Cytotoxicity Assay to monitor cytotoxicity in HepG2 cells - 0 hour (AID 1224882); note: nearly all actives have a fitted effect of over 35% in size
# Method in brief: as §4
# [11] = A CellTox Green Cytotoxicity Assay to monitor cytotoxicity in HepG2 cells - 32 hour (AID 1224883); note: nearly all actives have a fitted effect of over 50% in size
# Method in brief: as §4
# [12] = A CellTox Green Cytotoxicity Assay to monitor cytotoxicity in HEK293 cells - 8 hour (AID 1224884); note: nearly all actives have a fitted effect of over 35% in size
# Method in brief: as §3
# [13] = qHTS RealTime-Glo MT Cell Viability Assay in HepG2 cells - 16 hour (AID 1224885); note: nearly all actives have a fitted effect of over 50% in size
# Method in brief: (§5)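 Compound treatment began 5 h after plating HepG2 cells (600/well) with NanoLuc luciferase and prosubstrate. Plates stayed at 37 C for 40 h; luminescence was captured at six time points, 0 h through 40 h.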
# [14] = A CellTox Green Cytotoxicity Assay to monitor cytotoxicity in HEK293 cells - 16 hour (AID 1224888); note: nearly all actives have a fitted effect of over 35% in size
# Method in brief: as §3
# [15] = qHTS RealTime-Glo MT Cell Viability Assay in HepG2 cells - 0 hour (AID 1224889); note: nearly all actives have a fitted effect of over 50% in size
# Method in brief: as §5
# [16] = A CellTox Green Cytotoxicity Assay to monitor cytotoxicity in HepG2 cells - 8 hour (AID 1224890); note: nearly all actives have a fitted effect of over 45% in size
# Method in brief: as §4
# [17] = qHTS assay to identify small molecule antagonists of the estrogen receptor alpha (ER-alpha) signaling pathway using the BG1 cell line in the presence of 0.1 nM 17-beta-estradiol - cell viability counter screen (AID 1259241); note: nearly all actives have a fitted effect of over 40% in size
# Method in brief: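 Cytotoxicity counter-screen: live-cell protease activity measured by fluorescence (30 min reagent step) in the same wells. Cells were VM7Luc4E2 with endogenous ER-alpha and ERE-driven luciferase, treated 22 hr at 37C alongside 0.1 nM 17beta-estradiol final.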
# [18] = qHTS RealTime-Glo MT Cell Viability Assay in HepG2 cells - 32 hour (AID 1224877); note: nearly all actives have a fitted effect of over 55% in size
# Method in brief: as §5
# [19] = qHTS RealTime-Glo MT Cell Viability Assay in HEK293 cells - 24 hour (AID 1224886); note: nearly all actives have a fitted effect of over 50% in size; note: potency is the fitted concentration of half-maximal effect
# Method in brief: as §1
# [20] = qHTS RealTime-Glo MT Cell Viability Assay in HEK293 cells - 8 hour (AID 1224887); note: nearly all actives have a fitted effect of over 50% in size; note: potency is the fitted concentration of half-maximal effect
# Method in brief: as §2
compound,measurement,setting,value
CCC(CC)(CNC(=O)CCCO)c1cccc(OC)c1,Potency,[1],inactive
same,outcome,[2],inactive
same,max response,[3],4.41%
same,Potency,[4],inactive
same,Potency,[5],inactive
same,Potency,[6],inactive
same,Potency,[7],inactive
same,outcome,[8],inactive
same,Potency,[9],inactive
same,outcome,[10],inactive
same,Potency,[11],inactive
same,Potency,[12],inactive
same,Potency,[13],inactive
same,Potency,[14],inactive
same,outcome,[15],inactive
same,Potency,[16],inactive
same,outcome,[17],inactive
CC[C@@H](CO)NC(=O)[C@@H]1C=C2c3cccc4[nH]cc(c34)C[C@H]2N(C)C1,Potency,[1],inactive
same,outcome,[2],inactive
same,max response,[3],1.11%
same,Potency,[4],inactive
same,Potency,[5],inactive
same,Potency,[18],inactive
same,Potency,[7],inactive
same,outcome,[8],inactive
same,Potency,[9],inactive
same,Potency,[11],inactive
same,Potency,[12],inactive
same,Potency,[19],inactive
same,Potency,[20],inactive
same,Potency,[14],inactive
same,outcome,[15],inactive
same,Potency,[16],inactive
CON(C)C(=O)Nc1ccc(Br)cc1,Potency,[1],inactive
same,outcome,[2],inactive
same,max response,[3],-9.38%
same,Potency,[4],inactive
same,Potency,[5],inactive
same,Potency,[6],inactive
same,Potency,[7],inactive
same,outcome,[8],inactive
same,Potency,[9],inactive
same,outcome,[10],inactive
same,Potency,[11],inactive
same,Potency,[12],inactive
same,Potency,[13],inactive
same,Potency,[20],inactive
same,Potency,[14],inactive
same,Potency,[16],inactive
same,outcome,[17],inactive
C[C@@H](N)[C@@H](O)c1ccccc1,Potency,[1],inactive
same,outcome,[2],inactive
same,max response,[3],1.05%
same,Potency,[4],inactive
same,Potency,[5],inactive
same,Potency,[6],inactive
same,Potency,[7],inactive
same,outcome,[8],inactive
same,Potency,[9],inactive
same,outcome,[10],inactive
same,Potency,[11],inactive
same,Potency,[12],inactive
same,Potency,[19],inactive
same,Potency,[20],inactive
same,Potency,[14],inactive
same,Potency,[16],inactive
NC(=O)OCCCc1ccccc1,Potency,[1],inactive
same,outcome,[2],inactive
same,max response,[3],2.14%
same,Potency,[4],inactive
same,Potency,[5],inactive
same,Potency,[6],inactive
same,Potency,[7],inactive
same,outcome,[8],inactive
same,Potency,[9],inactive
same,outcome,[10],inactive
same,Potency,[11],inactive
same,Potency,[12],inactive
same,Potency,[13],inactive
same,Potency,[19],inactive
same,Potency,[20],inactive
same,Potency,[14],inactive
same,outcome,[15],inactive
same,Potency,[16],inactive
same,outcome,[17],inactive
CCN(CCO)CCn1c(Cc2ccccc2)nc2c1c(=O)n(C)c(=O)n2C,Potency,[1],inactive
same,outcome,[2],inactive
same,max response,[3],-42.2%
same,Potency,[4],inactive
same,Potency,[5],inactive
same,Potency,[6],inactive
same,Potency,[7],inactive
same,outcome,[8],inactive
same,Potency,[9],inactive
same,outcome,[10],inactive
same,Potency,[11],inactive
same,Potency,[12],inactive
same,Potency,[13],inactive
same,Potency,[19],inactive
same,Potency,[14],inactive
same,outcome,[15],inactive
same,Potency,[16],inactive
same,outcome,[17],inactive
CC(C)NCC(O)c1ccc([N+](=O)[O-])cc1 (stereo not drawn),Potency,[1],inactive
same,outcome,[2],inactive
same,max response,[3],6.95%
same,Potency,[4],inactive
same,Potency,[5],inactive
same,Potency,[18],inactive
same,Potency,[7],inactive
same,outcome,[8],inactive
same,Potency,[9],inactive
same,Potency,[11],inactive
same,Potency,[12],inactive
same,Potency,[13],inactive
same,Potency,[19],inactive
same,Potency,[20],inactive
same,Potency,[14],inactive
same,Potency,[16],inactive
same,outcome,[17],inactive
CC(Cc1ccccc1)NCCn1cnc2c1c(=O)n(C)c(=O)n2C (stereo not drawn),Potency,[1],15.3 µM (active)
same,outcome,[2],inactive
same,Potency,[3],24.2 µM (active)
same,Potency,[4],inactive
same,Potency,[5],inactive
same,Potency,[18],inactive
same,Potency,[7],inactive
same,outcome,[8],inactive
same,Potency,[9],inactive
same,Potency,[11],inactive
same,Potency,[12],inactive
same,Potency,[13],inactive
same,Potency,[19],21.6 µM (active)
same,Potency,[20],24.2 µM (active)
same,Potency,[14],inactive
same,outcome,[15],inactive
same,Potency,[16],inactive
same,outcome,[17],inactive
CC(Cl)(Cl)Cl,Potency,[1],inactive
same,outcome,[2],inactive
same,max response,[3],-1.28%
same,Potency,[4],inactive
same,Potency,[5],inactive
same,Potency,[6],inactive
same,Potency,[7],inactive
same,outcome,[8],inactive
same,Potency,[9],inactive
same,outcome,[10],inactive
same,Potency,[11],inactive
same,Potency,[12],inactive
same,Potency,[13],inactive
same,Potency,[19],inactive
same,Potency,[20],inactive
same,Potency,[14],inactive
same,outcome,[15],inactive
same,Potency,[16],inactive
same,outcome,[17],inactive
CCC(C)C(C)(COC(N)=O)COC(N)=O (stereo not drawn),Potency,[1],inactive
same,outcome,[2],inactive
same,max response,[3],3.68%
same,Potency,[4],inactive
same,Potency,[5],inactive
same,Potency,[6],inactive
same,Potency,[7],inactive
same,outcome,[8],inactive
same,Potency,[9],inactive
same,outcome,[10],inactive
same,Potency,[11],inactive
same,Potency,[12],inactive
same,Potency,[19],inactive
same,Potency,[20],inactive
same,Potency,[14],inactive
same,outcome,[15],inactive
same,Potency,[16],inactive
same,outcome,[17],inactive
CC(C)(C)C(=O)Cl,Potency,[1],inactive
same,outcome,[2],inactive
same,max response,[3],-0.811%
same,Potency,[4],inactive
same,Potency,[5],inactive
same,Potency,[6],inactive
same,Potency,[7],inactive
same,outcome,[8],inactive
same,Potency,[9],inactive
same,outcome,[10],inactive
same,Potency,[11],inactive
same,Potency,[12],inactive
same,Potency,[13],inactive
same,Potency,[20],inactive
same,Potency,[14],inactive
same,Potency,[16],inactive
same,outcome,[17],inactive
CCSC(=O)Cl,Potency,[1],inactive
same,outcome,[2],inactive
same,max response,[3],15.5%
same,Potency,[4],inactive
same,Potency,[5],inactive
same,Potency,[6],inactive
same,Potency,[7],inactive
same,outcome,[8],inactive
same,Potency,[9],inactive
same,outcome,[10],inactive
same,Potency,[11],inactive
same,Potency,[12],inactive
same,Potency,[20],inactive
same,Potency,[14],inactive
same,outcome,[15],inactive
same,Potency,[16],inactive
same,outcome,[17],inactive
N#CN,Potency,[1],inactive
same,outcome,[2],inactive
same,max response,[3],4.8%
same,Potency,[4],inactive
same,Potency,[5],inactive
same,Potency,[18],inactive
same,Potency,[7],inactive
same,outcome,[8],inactive
same,Potency,[9],inactive
same,outcome,[10],inactive
same,Potency,[11],inactive
same,Potency,[12],inactive
same,Potency,[20],inactive
same,Potency,[14],inactive
same,Potency,[16],inactive
same,outcome,[17],inactive
CC(C)[C@]12CC(=O)[C@H](C)[C@H]1C2,Potency,[1],inactive
same,outcome,[2],inactive
same,max response,[3],-4.49%
same,Potency,[4],inactive
same,Potency,[5],inactive
same,Potency,[6],inactive
same,Potency,[7],inactive
same,outcome,[8],inactive
same,Potency,[9],inactive
same,Potency,[11],inactive
same,Potency,[12],inactive
same,Potency,[13],inactive
same,Potency,[19],inactive
same,Potency,[20],inactive
same,Potency,[14],inactive
same,outcome,[15],inactive
same,Potency,[16],inactive
same,outcome,[17],inactive
c1cncc([C@@H]2CCCCN2)c1,Potency,[1],inactive
same,outcome,[2],inactive
same,max response,[3],9.53%
same,Potency,[4],inactive
same,Potency,[5],inactive
same,Potency,[6],inactive
same,Potency,[7],inactive
same,outcome,[8],inactive
same,Potency,[9],inactive
same,outcome,[10],inactive
same,Potency,[11],inactive
same,Potency,[12],inactive
same,Potency,[19],inactive
same,Potency,[14],inactive
same,outcome,[17],inactive
